According to article PMC7862700, “An all-to-all approach to the identification of sequence-specific readers for epigenetic DNA modifications on cytosine”:

Legend:
Test in all cases: DAPPL (digital affinity profiling via proximity ligation, sequencing); 10 mM Tris-HCl pH 7.5, 50 mM NaCl, 1 mM DTT, 4% glycerol, room temperature, 30 min; GST-TFs on glutathione beads, 16-mer random dsDNA library, 0.1% formaldehyde crosslink after washing; high values mean tight binding
Conditions in all cases: protein: recombinant; tags: N-terminal GST; dsDNA, one strand shown
FLI1 = molecular target: T1, FLI1 (Homo sapiens, UniProt Q01543 1-452)
T1 sequence: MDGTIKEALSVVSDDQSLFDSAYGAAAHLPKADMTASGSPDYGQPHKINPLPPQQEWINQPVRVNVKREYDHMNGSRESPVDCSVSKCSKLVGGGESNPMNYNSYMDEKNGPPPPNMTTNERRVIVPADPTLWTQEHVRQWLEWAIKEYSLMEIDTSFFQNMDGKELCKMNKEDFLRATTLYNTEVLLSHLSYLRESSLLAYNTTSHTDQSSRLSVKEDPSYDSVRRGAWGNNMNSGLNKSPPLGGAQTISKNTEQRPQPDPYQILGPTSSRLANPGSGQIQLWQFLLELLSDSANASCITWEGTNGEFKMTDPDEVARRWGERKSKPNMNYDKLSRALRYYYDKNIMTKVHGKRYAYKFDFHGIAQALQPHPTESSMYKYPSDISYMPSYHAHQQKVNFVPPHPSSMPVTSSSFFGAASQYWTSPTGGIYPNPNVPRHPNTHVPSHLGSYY
Summary of the method: (§1)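 Binding signal is defined as a hexamer's read frequency for one factor over its frequency for the tag-only sample. To obtain reads, GST-fused human transcription factors were expressed in yeast, captured on glutathione beads, barcoded with DNA and pooled with that sample. Pools met 200 nmole of a 16-mer random double-stranded DNA library in Tris/NaCl/DTT/glycerol buffer for 30 min at room temperature before washing, 0.1% formaldehyde crosslinking, proximity ligation (BsaI/T4 ligase, 1 h, 37 °C), PCR and Illumina NextSeq500 sequencing.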

GABPA = molecular target: T2, GABPA (Homo sapiens, UniProt Q06546 1-454)
T2 sequence: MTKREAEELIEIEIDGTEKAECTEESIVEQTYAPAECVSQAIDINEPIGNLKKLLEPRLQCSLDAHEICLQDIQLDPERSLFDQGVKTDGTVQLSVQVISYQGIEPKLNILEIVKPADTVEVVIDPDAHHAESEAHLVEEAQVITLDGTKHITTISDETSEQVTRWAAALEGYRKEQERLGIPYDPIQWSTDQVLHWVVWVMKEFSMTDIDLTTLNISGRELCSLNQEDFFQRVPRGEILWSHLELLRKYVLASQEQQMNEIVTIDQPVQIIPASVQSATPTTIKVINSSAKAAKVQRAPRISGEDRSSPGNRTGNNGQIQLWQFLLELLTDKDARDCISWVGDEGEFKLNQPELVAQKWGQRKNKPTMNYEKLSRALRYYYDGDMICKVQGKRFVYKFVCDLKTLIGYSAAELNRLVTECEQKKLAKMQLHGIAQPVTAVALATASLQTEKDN
Summary of the method: as §1

ERG = molecular target: T3, ERG (Homo sapiens, UniProt P11308 1-479)
T3 sequence: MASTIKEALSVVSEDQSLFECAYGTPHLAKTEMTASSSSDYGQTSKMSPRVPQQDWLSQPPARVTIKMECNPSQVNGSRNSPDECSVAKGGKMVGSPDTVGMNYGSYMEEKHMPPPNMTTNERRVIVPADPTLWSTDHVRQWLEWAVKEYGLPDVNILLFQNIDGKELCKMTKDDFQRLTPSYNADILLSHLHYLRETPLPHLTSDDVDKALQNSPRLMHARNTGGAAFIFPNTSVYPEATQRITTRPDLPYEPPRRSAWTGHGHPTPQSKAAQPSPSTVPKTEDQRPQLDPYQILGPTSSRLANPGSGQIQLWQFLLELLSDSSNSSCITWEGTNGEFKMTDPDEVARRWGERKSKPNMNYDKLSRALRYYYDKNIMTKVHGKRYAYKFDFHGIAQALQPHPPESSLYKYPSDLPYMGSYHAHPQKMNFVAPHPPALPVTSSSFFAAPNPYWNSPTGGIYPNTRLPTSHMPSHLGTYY
Summary of the method: as §1

EHF = molecular target: T4, EHF (Homo sapiens, UniProt Q9NZC4 1-300)
T4 sequence: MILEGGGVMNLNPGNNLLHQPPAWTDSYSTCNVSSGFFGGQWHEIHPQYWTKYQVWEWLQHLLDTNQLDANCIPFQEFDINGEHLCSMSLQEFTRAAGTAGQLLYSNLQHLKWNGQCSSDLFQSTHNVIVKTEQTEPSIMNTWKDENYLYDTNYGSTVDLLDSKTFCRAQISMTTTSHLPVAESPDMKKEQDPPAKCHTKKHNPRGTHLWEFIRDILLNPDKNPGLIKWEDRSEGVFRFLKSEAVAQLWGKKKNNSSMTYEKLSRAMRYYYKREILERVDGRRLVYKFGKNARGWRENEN
Summary of the method: as §1

SPIB = SPIB (Homo sapiens, UniProt Q01892 1-262)
SPIB, sequence (Q01892 whole entry): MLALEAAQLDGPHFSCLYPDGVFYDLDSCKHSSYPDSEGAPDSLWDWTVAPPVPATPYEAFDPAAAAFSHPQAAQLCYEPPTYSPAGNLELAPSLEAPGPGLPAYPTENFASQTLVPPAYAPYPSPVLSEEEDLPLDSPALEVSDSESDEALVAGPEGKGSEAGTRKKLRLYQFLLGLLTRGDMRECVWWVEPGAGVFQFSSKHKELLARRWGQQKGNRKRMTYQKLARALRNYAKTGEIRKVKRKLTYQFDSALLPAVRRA
Summary of the method: as §1

ELK3 = molecular target: T5, ELK3 (Homo sapiens, UniProt P41970 1-407)
T5 sequence: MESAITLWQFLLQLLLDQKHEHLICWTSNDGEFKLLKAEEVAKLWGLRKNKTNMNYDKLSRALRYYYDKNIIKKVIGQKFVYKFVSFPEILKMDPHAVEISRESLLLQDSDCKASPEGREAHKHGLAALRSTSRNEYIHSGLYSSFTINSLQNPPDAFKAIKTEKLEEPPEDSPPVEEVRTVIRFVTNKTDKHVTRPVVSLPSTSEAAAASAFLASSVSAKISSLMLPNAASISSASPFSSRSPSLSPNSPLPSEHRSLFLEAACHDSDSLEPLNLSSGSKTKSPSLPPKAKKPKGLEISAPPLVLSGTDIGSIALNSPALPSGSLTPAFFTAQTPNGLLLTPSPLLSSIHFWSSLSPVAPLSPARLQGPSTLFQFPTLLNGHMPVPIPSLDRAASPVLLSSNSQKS
Summary of the method: as §1

FEV = molecular target: T6, FEV (Homo sapiens, UniProt Q99581 1-238)
T6 sequence: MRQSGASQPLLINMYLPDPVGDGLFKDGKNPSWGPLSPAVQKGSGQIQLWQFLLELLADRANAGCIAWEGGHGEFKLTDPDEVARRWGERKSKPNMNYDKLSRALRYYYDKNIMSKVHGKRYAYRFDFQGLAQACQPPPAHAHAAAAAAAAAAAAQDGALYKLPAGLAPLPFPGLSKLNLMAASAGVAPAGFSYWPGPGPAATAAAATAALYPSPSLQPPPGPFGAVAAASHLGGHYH
Summary of the method: as §1

ETV5 = ETV5 (Homo sapiens, UniProt P41161 1-510)
ETV5, sequence (P41161 whole entry): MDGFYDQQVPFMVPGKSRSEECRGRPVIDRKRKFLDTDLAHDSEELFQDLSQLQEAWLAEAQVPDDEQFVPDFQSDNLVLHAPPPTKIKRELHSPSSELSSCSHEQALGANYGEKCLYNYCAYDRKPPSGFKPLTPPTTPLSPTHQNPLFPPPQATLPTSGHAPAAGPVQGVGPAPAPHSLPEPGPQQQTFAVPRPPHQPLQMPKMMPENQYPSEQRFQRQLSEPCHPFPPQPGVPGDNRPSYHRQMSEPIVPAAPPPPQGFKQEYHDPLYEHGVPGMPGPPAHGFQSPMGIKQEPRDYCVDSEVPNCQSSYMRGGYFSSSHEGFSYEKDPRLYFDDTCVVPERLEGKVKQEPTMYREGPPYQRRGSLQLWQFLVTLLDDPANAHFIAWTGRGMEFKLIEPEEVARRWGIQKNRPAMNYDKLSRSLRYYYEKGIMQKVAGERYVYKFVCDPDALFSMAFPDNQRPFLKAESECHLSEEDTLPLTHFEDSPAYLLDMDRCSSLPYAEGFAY
Summary of the method: as §1

SPIC = molecular target: T7, SPIC (Homo sapiens, UniProt Q8N5J4 1-248)
T7 sequence: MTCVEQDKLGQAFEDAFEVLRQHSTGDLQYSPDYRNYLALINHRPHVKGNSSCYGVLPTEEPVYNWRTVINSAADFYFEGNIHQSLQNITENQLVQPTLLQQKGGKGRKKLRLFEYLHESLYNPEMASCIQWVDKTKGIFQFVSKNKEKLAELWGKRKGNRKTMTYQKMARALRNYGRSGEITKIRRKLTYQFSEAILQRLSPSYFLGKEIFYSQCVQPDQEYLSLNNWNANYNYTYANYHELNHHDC
Summary of the method: as §1

ETV1 = ETV1 (Homo sapiens, UniProt P50549 1-477)
ETV1, sequence (P50549 whole entry): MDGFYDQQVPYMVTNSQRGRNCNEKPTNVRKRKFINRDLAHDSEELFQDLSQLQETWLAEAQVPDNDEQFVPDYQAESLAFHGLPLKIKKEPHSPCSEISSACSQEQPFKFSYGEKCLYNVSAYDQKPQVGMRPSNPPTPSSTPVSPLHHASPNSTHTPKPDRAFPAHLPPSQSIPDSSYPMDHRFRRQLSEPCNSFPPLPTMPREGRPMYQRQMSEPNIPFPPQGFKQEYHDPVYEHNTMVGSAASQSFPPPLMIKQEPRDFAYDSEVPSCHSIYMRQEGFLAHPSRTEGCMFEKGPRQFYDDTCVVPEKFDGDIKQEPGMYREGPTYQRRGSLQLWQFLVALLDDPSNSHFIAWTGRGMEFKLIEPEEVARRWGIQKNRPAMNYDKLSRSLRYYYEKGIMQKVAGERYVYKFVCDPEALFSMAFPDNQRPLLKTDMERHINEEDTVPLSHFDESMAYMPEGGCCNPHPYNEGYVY
Summary of the method: as §1

ETV3L = molecular target: T8, ETV3L (Homo sapiens, UniProt Q6ZN32 1-361)
T8 sequence: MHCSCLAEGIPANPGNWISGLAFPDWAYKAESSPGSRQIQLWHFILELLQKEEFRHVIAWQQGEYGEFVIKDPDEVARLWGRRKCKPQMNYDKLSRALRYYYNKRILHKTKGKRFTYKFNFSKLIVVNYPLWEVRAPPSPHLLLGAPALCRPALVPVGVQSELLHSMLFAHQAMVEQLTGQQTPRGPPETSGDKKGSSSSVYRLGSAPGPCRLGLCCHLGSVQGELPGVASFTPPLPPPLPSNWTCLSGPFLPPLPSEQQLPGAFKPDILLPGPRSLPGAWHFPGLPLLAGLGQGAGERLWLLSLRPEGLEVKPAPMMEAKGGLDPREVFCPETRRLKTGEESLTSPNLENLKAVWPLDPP
Summary of the method: as §1

SPDEF = molecular target: T9, SPDEF (Homo sapiens, UniProt O95238 1-335)
T9 sequence: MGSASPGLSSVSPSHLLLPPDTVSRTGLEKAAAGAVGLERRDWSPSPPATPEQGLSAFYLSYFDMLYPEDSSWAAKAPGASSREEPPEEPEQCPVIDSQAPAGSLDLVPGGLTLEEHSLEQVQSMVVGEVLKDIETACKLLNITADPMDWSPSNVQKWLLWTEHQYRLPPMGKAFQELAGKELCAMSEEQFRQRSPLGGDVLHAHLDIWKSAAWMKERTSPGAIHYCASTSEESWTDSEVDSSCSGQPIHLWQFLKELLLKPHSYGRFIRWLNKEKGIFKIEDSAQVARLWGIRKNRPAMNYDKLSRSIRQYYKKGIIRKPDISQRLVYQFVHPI
Summary of the method: as §1

ETV3 = molecular target: T10, ETV3 (Homo sapiens, UniProt P41162-2 1-143)
T10 sequence: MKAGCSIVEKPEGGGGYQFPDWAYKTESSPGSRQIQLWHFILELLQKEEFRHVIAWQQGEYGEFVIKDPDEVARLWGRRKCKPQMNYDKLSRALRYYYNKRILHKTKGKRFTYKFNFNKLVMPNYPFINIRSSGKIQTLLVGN
Summary of the method: as §1

ETV6 = ETV6 (Homo sapiens, UniProt P41212 1-452)
ETV6, sequence (P41212 whole entry): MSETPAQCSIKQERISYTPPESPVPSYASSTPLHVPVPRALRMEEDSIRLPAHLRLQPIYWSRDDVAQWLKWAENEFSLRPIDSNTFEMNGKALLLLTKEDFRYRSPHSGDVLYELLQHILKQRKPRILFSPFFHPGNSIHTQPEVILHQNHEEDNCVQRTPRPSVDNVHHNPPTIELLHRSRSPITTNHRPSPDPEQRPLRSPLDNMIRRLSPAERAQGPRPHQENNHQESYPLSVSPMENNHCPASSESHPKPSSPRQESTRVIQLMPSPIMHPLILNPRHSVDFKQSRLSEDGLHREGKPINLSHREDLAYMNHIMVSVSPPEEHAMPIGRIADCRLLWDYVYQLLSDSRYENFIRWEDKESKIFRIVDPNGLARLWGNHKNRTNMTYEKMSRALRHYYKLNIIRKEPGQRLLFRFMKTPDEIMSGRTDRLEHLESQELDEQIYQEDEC
Summary of the method: as §1

## GTCCGC
FLI1
  binding signal: 1.1 fold enrichment (6-mer frequency, TF over GST control)
GABPA
  binding signal: 1 fold enrichment (6-mer frequency, TF over GST control)
ERG
  binding signal: 1.04 fold enrichment (6-mer frequency, TF over GST control)
EHF
  binding signal: 1.05 fold enrichment (6-mer frequency, TF over GST control)
SPIB
  binding signal: 1.03 fold enrichment (6-mer frequency, TF over GST control)
ELK3
  binding signal: 1.1 fold enrichment (6-mer frequency, TF over GST control)
FEV
  binding signal: 1.04 fold enrichment (6-mer frequency, TF over GST control)
ETV5
  binding signal: 1.07 fold enrichment (6-mer frequency, TF over GST control)
SPIC
  binding signal: 1.21 fold enrichment (6-mer frequency, TF over GST control)
ETV1
  binding signal: 1.08 fold enrichment (6-mer frequency, TF over GST control)
ETV3L
  binding signal: 1.02 fold enrichment (6-mer frequency, TF over GST control)
SPDEF
  binding signal: 1.07 fold enrichment (6-mer frequency, TF over GST control)
ETV3
  binding signal: 1.03 fold enrichment (6-mer frequency, TF over GST control)
ETV6
  binding signal: 1.03 fold enrichment (6-mer frequency, TF over GST control)
